Assay outcomes as filed in PubChem.
KB-V1 cytotox: qHTS assay for MDR1-selective chemotherapeutics: Primary screen using the drug-selected MDR subline cells KB-V1; KB-V1 MDR cells viability, CellTiter-Glo, 72 h; Potency, µM (top dose mostly 46.1 µM), hits mostly cytotoxic; actives 3.4% (n = 400,000); AID 1347076, 2019; also: % is scaled to controls: 0 for no effect and ±100 for the full control effect; nearly all actives have a fitted effect of over 60% in size
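KB-V1, DMEM (no phenol red) + 10% FBS; cpd pin-transferred, titration series; 72 h, 37 degrees C; CellTiter-Glo, luminescence. Data normalized, curve-fit.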
MCF10A rereplic: A quantitative high throughput screen for small molecules that induce DNA re-replication in MCF 10a normal breast cells; actives 2.9% (n = 350,000); Potency, µM (titrated, usually from 46.1 µM), for the others: top-dose activity, positive = re-replication, actives largely listed as activators; MCF 10A DNA re-replication, Hoechst nuclear intensity, 48 h; also: % of control where 0% means no effect; nearly all actives have a fitted effect of over 50% in size
PINK1 modulator: A Quantitative High throughput Screen to Identify Chemical Modulators of PINK1 Expression; PINK1 immunofluorescence, high-content cytometry, 24 h; Potency, µM (doses to about 76.6 µM), without a hit: at the highest dose activation (PINK1 increase), most hits filed as activators; actives 0.2% (n = 410,000); AID 624263, 2012; active = well fitted activation curve with a large enough effect; inconclusive = small, poorly fitted or top-dose-only effect; cell line not stated here; also: % of control where 0% means no effect; nearly all actives have a fitted effect of over 65% in size
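Decision-based qHTS: stable cells, 24 h exposure to five compound concentrations, CCCP as control. Fixed cells stained for PINK1 plus nuclear, mitochondrial and cell markers, cytometer read.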
KB-3-1 tox: qHTS assay for MDR1-selective chemotherapeutics: Primary screen using the parental adenocarcinoma cell KB-3-1. KB-3-1 viability, CellTiter-Glo ATP luminescence, 72 h. Potency, µM (series often up to 46.1 µM), usual class: cytotoxic. actives 1.4% (n = 400,000). AID 1347075, 2019; also: % is scaled to controls: 0 for no effect and ±100 for the full control effect; nearly all actives have a fitted effect of over 60% in size
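KB-3-1 parental drug-naive adenocarcinoma cells in DMEM/10% FBS, incubated 72 h at 37 C with pin-transferred compounds across a concentration series. Viability by CellTiter-Glo luminescence; concentration-response curves fitted after normalization.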
SW480 rerep: A quantitative high throughput screen for small molecules that induce DNA re-replication in SW480 colon adenocarcinoma cells. SW480 DNA re-replication, Hoechst DNA content imaging, 48 h. Potency, µM (top dose mostly 46.1 µM), without a hit: top-dose re-replication activation, usual class: activators. actives 1.8% (n = 340,000). AID 624297, 2012; also: % of control where 0% means no effect; nearly all actives have a fitted effect of over 55% in size
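Image-based DNA-content assay: after two days of treatment, nuclei were labelled with the DNA dye Hoechst and imaged, and hits were compounds raising the count of nuclei showing high fluorescence intensity.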
Starred values were filed as active, the others as inactive; i = inactive; ? = inconclusive; . = no result shown; [ ] = dose if it differs, or a comment. The list is not random: actives were taken first. Their share in the collection is about 6.7%. Unless noted, calls follow the shape of the dose curve; as a rule, active = well fitted curve in the direction sought with a large enough effect; inconclusive = small, poorly fitted or top-dose-only effect, or another doubt; inactive = no such curve, though single readings can be large; an effect the other way counts as inactive or inconclusive. Potency is read from the fitted curve at half-maximal effect.

SMILES	KB-V1 cytotox	MCF10A rereplic	PINK1 modulator	KB-3-1 tox	SW480 rerep
COc1cccc(CNC(=O)c2c(OC)cc(=O)n3c2CCN(C(=O)c2ccc(C)s2)CC3)c1	.	.	1%	.	.
C/C(=N\NC(=O)CNc1cccc(Cl)c1C)c1cccs1	i	20%	-3%	i	18µM*
COc1ccccc1-c1sc2cc3c(cc2c1C#CC1(O)CCCCC1)OCO3	i	?	10%	i	-4%
CC(=O)NC(=S)Nc1ccc(NC(=O)COc2ccc(Cl)cc2Cl)cc1	i	8%	13%	i	3%
Cc1ccc(OCC(=O)Nc2ccc(F)cc2)c([N+](=O)[O-])n1	?	-24%	2%	i	-12%
O=S1(=O)N=C(Oc2ccccc2-c2ccccc2)c2ccccc21	?	.	.	i	.
CC(C)(C)Sc1ccc(/C=N/O)cc1[N+](=O)[O-]	23µM*	4%	-4%	i	2%
Oc1c(N=Nc2ccccn2)ccc2ccccc12	?	13µM*	-2%	1.2µM*	?
CCOc1ccc2oc(=O)cc(CN3CCN(C(=O)c4ccc(OC)c(OC)c4)CC3)c2c1	.	.	3%	.	.
CCC(C)Sc1ccc(-c2nc3ccccn3c2NCc2ccccc2)cc1OC (stereo not drawn)	?	21µM*	?	?	-4%
COc1ccc(N2C[C@H](CSC)[C@@H](CC(=O)Nc3ccccc3)C2=O)cc1	i	.	0%	i	.
CCCCNC(=O)CCCn1c(=O)c2ccccc2n(Cc2ccc(Cl)cc2)c1=O	i	.	2%	i	.
Cc1cccc(Cn2c(COc3ccc(Cl)cc3)nc3ccccc32)c1	i	.	19%	i	.
CCCCCCc1cc2cc(-c3nnc(-c4cc(OC)c(OC)c(OC)c4)o3)c(=O)oc2cc1O	?	0.52µM*	?	?	8.2µM*
COCCn1c(=O)cnc2cnc(N3CCNCC3)nc21	.	.	-1%	.	.
COc1ccccc1NS(=O)(=O)c1cc(NC(=O)c2ccccc2)ccc1N1CCCC1	i	.	.	i	.
O=C(CSc1ccc2c(c1)OCCO2)Nc1ncc(Cl)cc1Cl	21µM*	-1%	1%[38.3 µM]	i	-7%
CCc1c(C)sc(NC(=O)c2cc(-c3ccc(O)cc3)on2)c1C#N	i	12µM*	7%	i	15µM*
COc1ccc(NS(=O)(=O)c2cccc(C(=O)NCc3ccco3)c2)cc1	?	11%	0%	i	-1%
O=C(NCC(c1cccs1)N1CCOCC1)c1ccccc1NS(=O)(=O)c1ccc(Cl)cc1 (stereo not drawn)	12µM*	?	5%	?	0%
COc1ccc(-c2cc(C(F)(F)F)n3nc(C(=O)NCCCn4ccnc4)cc3n2)cc1	i	13µM*	3%	i	?
COc1ccc(CN2[C@@H](CC(=O)O)c3ccc(/C=C/C(=O)O)cc3S2(=O)=O)cc1	i	.	.	i	.
Cc1c(C(=O)NCCCN2CCCC2=O)cnn1-c1ncc2c(n1)-c1ccccc1CC2	.	.	-1%	.	.
COc1cc(C(=O)NC(=S)N(C)Cc2ccccc2)cc(OC)c1OC	i	1%	3%	i	-7%
CSc1nc(NCC(C)C)c2c3c(sc2n1)CN(C)CC3	18µM*	15%	28%[38.3 µM]	i	6%
COc1cccc(NC(=O)c2cc(-c3ccccn3)nc3ccccc23)c1	1.8µM*	12%	17%	?	0%
CCN1CCCC1CNC(=O)c1cc2c(-c3ccc(Cl)cc3)nn(C)c2s1 (stereo not drawn)	?	?	0%	?	21µM*
COc1ccc(/C=C2\CCC(C3CCCC3)C2=O)cc1Cn1cccn1 (stereo not drawn)	23µM*	54%	-1%	i	29%
COc1ccc(NC(=O)c2ccco2)cc1NC(=O)COc1ccc(C)cc1C	i	.	4%	i	.
